Laboratory results taken from the supplement of paper PMC11219838.

The compounds below were run on Caenorhabditis elegans L1 (N2) (assay: survival and reproduction score of C. elegans L1 (0: 0-10 living worms, 1: 11-20, 2: 21-50, 3: >50, 4: overgrown) (score 0-4); higher = more worms, less nematicidal, active = 1 or less; extreme values may be limits of the assay). Conditions: 60 µM; 6 days; temperature: 20 °C.
Procedure, shortened: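 About 20 synchronized C. elegans N2 L1s were added per 96-well well with E. coli HB101 in liquid NGM, and compound was pinned to 60 µM final (0.6% v/v DMSO). Sealed plates were shaken at 200 rpm for 6 days at 20 °C. Survival and reproduction were scored under a dissection microscope as an ordinal score of living worms per well. The scale ran 0 (0–10 worms) to 4 (overgrown, starved), and two biological replicates were averaged.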

Structure (SMILES) | survival and reproduction score
Cc1ccc(CSc2nnc(-c3ccco3)o2)c(C)c1 | 0 (active)
Cc1ccc(-c2noc(-c3ccc(-n4nncc4C)cc3)n2)cc1 | 4 (inactive)
O=C(CSc1nnc(-c2ccccc2)o1)Nc1ccc(Br)cc1F | 4 (inactive)
CCOc1cc(-c2noc(-c3ccncc3)n2)ccc1OC | 4 (inactive)
COc1cccc(OCc2nc(-c3cccc(C)c3)no2)c1 | 4 (inactive)
CC(=O)Nc1cccc(-c2nnc(SCc3ccc(F)cc3)o2)c1 | 4 (inactive)
Cc1ccc(-c2nc(-c3ccncc3)no2)c(Cl)c1 | 2 (inactive)
Cc1ccc(NC(=O)CSc2nnc(-c3ccncc3)o2)cc1Cl | 4 (inactive)
CCC(=O)Nc1ccccc1-c1nc(-c2ccccn2)no1 | 4 (inactive)
CCc1cccc(C)c1NC(=O)CSc1nnc(-c2ccccc2)o1 | 4 (inactive)
Cc1cccc(-c2noc(-c3ccc(Br)cc3)n2)c1 | 4 (inactive)
Cc1ccc(-c2nc(-c3cccnc3)no2)c(C)c1 | 0 (active)
Cc1ccc(C)c(-c2nc(-c3cccnc3)no2)c1 | 0 (active)
Cc1ccc(-c2noc(-c3ccccc3C)n2)cc1 | 0 (active)
CCOC(=O)c1ccc(NC(=O)c2ccccc2-c2nc(-c3cccc(C)c3)no2)cc1 | 4 (inactive)
CN(C)C(=O)c1ccccc1-c1nc(-c2ccc(Cl)cc2)no1 | 4 (inactive)
O=C(Nc1ccc(-c2noc(COc3ccccc3Cl)n2)cc1)c1ccccn1 | 4 (inactive)
Clc1ccc(CSc2nnc(-c3ccccc3)o2)cc1Cl | 4 (inactive)
Cc1ccccc1-c1nc(-c2ccc3c(c2)OCO3)no1 | 2.5 (inactive)

Structure (SMILES) | survival and reproduction score
COc1ccc(-c2nnc(SCC(=O)N3CC(C)CC(C)C3)o2)cc1 (stereo not drawn) | 4 (inactive)
c1ccc(CSc2nnc(-c3ccccc3)o2)cc1 | 0 (active)
COc1ccc(Cl)cc1-c1nnc(SCC(=O)Nc2nccs2)o1 | 4 (inactive)
Cc1cccc(-c2noc(COc3ccc(C)cc3C)n2)c1 | 4 (inactive)
Cc1csc(NC(=O)CSc2nnc(-c3cccc(Cl)c3)o2)n1 | 4 (inactive)
COc1ccc(NC(=O)CSc2nnc(-c3ccc(Br)cc3)o2)cc1 | 4 (inactive)
CCOc1cc(-c2nc(-c3ccccc3C)no2)cc(OCC)c1OCC | 4 (inactive)
Cc1ccc(-c2noc(COc3cccc(C)c3)n2)cc1 | 4 (inactive)
O=C(CSc1nnc(-c2ccccc2)o1)Nc1cc(C(F)(F)F)ccc1Cl | 4 (inactive)
COc1nc(-c2ccc(C)cc2)ccc1-c1noc(-c2ccc(F)cc2)n1 | 4 (inactive)
CC(C)Oc1ccc(-c2nc(-c3ccccn3)no2)cc1 | 0 (active)
Cc1cccc(-c2nnc(SCC(=O)Nc3ccccc3F)o2)c1 | 4 (inactive)
CC(C)CCC(=O)Nc1ccccc1-c1nc(-c2ccncc2)no1 | 4 (inactive)
O=C(CSc1nnc(-c2ccc(Cl)cc2)o1)Nc1ccc(F)cc1 | 4 (inactive)
CCCC(=O)Nc1ccccc1-c1nc(-c2cccnc2)no1 | 4 (inactive)
COc1ccccc1-c1nc(-c2ccccc2Cl)no1 | 4 (inactive)
COc1ccc(-c2noc(COc3ccc(Cl)cc3C)n2)cc1 | 4 (inactive)
Cn1cc(C(=O)CSc2nnc(-c3ccccc3)o2)c2ccccc21 | 0 (active)
Cc1cc(OCc2nc(-c3ccncc3)no2)c(C)c(C)c1Br | 4 (inactive)
